Reference: PubChem BioAssay (NCI)
Where “and” joins values, the source holds several entries; their conditions need not be identical. Identical values can stand only once. This is part of a sample that, as a whole, favours compounds with a hit. Of some 83,000 tested, about 20% had one in any assay.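 Single-dose data. Exposure time 48 hours. Values below 10 considered active.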 A number with no mark means an inactive call. Calls of active or inactive are those of the source.

tested on: OVCAR-5 ovarian; assay: NCI-60 one-dose screen, 48 h (100 = growth as untreated, 0 = no growth, -100 = all killed); settings: 10 µM unless noted

Row | SMILES | growth
1 | N#CSCC(=O)c1ccc(Cl)cc1 | 22.5%
2 | Cn1c2c(c3ccccc31)CCN1C[C@@H]3CCCC[C@H]3C[C@@H]21 | 25%
3 | Oc1c(Br)cc(Cl)cc1C(c1cc(Cl)cc(Br)c1O)C(Cl)(Cl)Cl | 42%
4 | CC1SC(=S)N(c2ccc(Cl)cc2)C1=O (centres undefined) | 91.3% and 89.6%
5 | O=C1OCc2cccc3cccc1c23 | 108%
6 | Nc1ccc(SSc2ccc(N)cc2)cc1 | 101%
7 | CCCCCCCCCCCCCCCCN(CC)CC | -57.3% (active)
8 | CCCCCCCCCCCCCCCC[N+](C)(CCO)Cc1cnc[nH]1 (centres undefined) | -13.7% (active)

tested on: OVCAR-4 ovarian; assay: as above; settings: 10 µM unless noted

Row | SMILES | growth
9 | CN(C)CCOc1ccc2c(c1)C(=O)/C(=C\c1ncc([N+](=O)[O-])n1C)C2 | -49.1% (active)
10 | CC(=O)C(=Cc1ccc(C=C(C(C)=O)C(C)=O)cc1)C(C)=O | 30.4%
11 | N#CSCc1ccc(CSC#N)c(Cl)c1 | 85.2%
12 | Nc1nc(N)c2nc(CNc3ccc(C(=O)NC(CCC(=O)O)C(=O)O)cc3)cnc2n1 (centres undefined) | 58.8% and 49.1%
13 | CCOC(=O)/C=C/c1ccc([N+](=O)[O-])o1 | 97.4%
14 | Cc1cc(C(C)(CC(C)C)c2ccc(O)c(C)c2)ccc1O | 94.8%
15 | Nc1nc(N)c2c(ccc3c2ccn3Cc2cccc([N+](=O)[O-])c2)n1 | -79.2% (active)
16 | O[C@H]1[C@H]2c3cc4c(cc3CN3CCC(=C[C@@H]1O)[C@H]23)OCO4 | 16.5%
17 | CN1c2ccccc2C(C)(C)C12C=Cc1cc(O)ccc1O2 (centres undefined) | 72.9%
18 | CN(Cc1cnc2nc(N)nc(N)c2n1)c1ccc(C(=O)NC(CCC(=O)O)C(=O)O)cc1 (centres undefined) | 61.3%
19 | CCOc1ccc(-c2nc3ccc(-c4nc5ccc(N6CCN(C)CC6)cc5[nH]4)cc3[nH]2)cc1 | -65.1% (active)
20 | CNc1ccc(N)cc1 | 89.6%
21 | CC(=O)Nc1cccc2cc(O)ccc12 | 119% and 109% and 98.8%
22 | CC1OC(OC2C(OC3CCC4(C)C(CCC5(C)C4CC=C4C6CC(C)(C)CCC6(CO)C(O)CC45C)C3(C)C)OC(C(=O)O)C(OC3OC(COC4OC(CO)C(O)C(O)C4O)C(O)C(O)C3O)C2O)C(O)C(O)C1O (centres undefined) | -84.3% (active)
23 | CC1(C)CC([P+](c2ccccc2)(c2ccccc2)c2ccccc2)=NN1 | 17.9%
24 | CN(C)c1ccc(N=Nc2cccc3ccccc23)cc1 | 81.4%
25 | CN(C)c1ccc(C(=C2C=CC(=[N+](C)C)C=C2)c2ccc(N(C)C)cc2)cc1 (tested in a mixture with another compound) | -40.1% (active)
26 | CC1OC2CC(=O)OC2C2=C1C(=O)c1c(O)cccc1C2=O (centres undefined) | -98.5% (active)
27 | O=C1c2ccccc2C(=O)c2sc(Nc3ccc(Cl)cc3)nc21 | 1.65% (active)
28 | N#CSCC(=O)c1ccc(Cl)cc1 | 63.5%
29 | Cn1c2c(c3ccccc31)CCN1C[C@@H]3CCCC[C@H]3C[C@@H]21 | 40.9%
30 | Cc1ccc(C(=Nc2ccccc2)N=P(c2ccccc2)(c2ccccc2)c2ccccc2)cc1 | 29%
31 | CC1SC(=S)N(c2ccc(Cl)cc2)C1=O (centres undefined) | 97.5% and 91.3%
32 | N#CSCc1ccc(Cl)c(CSC#N)c1 | 48.7%
33 | O=C1OCc2cccc3cccc1c23 | 97.1%
34 | O=C(O)C1C2CC3C(OC(=O)C31)C2Br (centres undefined) | 114% and 89.8%
35 | CCCCCCCCCCCCCCCCN(CC)CC | -6.38% (active)
36 | O=C1NC(=O)/C(=C/C=C/c2ccccc2)S1 | 70.1%
37 | CCCCCCCCCCCCCCCC[N+](C)(CCO)Cc1cnc[nH]1 (centres undefined) | -1.06% (active)
38 | CCC1OC(OC)C=CC1=O (centres undefined) | 103%

tested on: SK-OV-3 ovarian; assay: as above; settings: 10 µM unless noted

Row | SMILES | growth
39 | CN(C)CCOc1ccc2c(c1)C(=O)/C(=C\c1ncc([N+](=O)[O-])n1C)C2 | -42.6% (active)
40 | CC(=O)C(=Cc1ccc(C=C(C(C)=O)C(C)=O)cc1)C(C)=O | 93.9%
41 | N#CSCc1ccc(CSC#N)c(Cl)c1 | 115%
42 | Nc1nc(N)c2nc(CNc3ccc(C(=O)NC(CCC(=O)O)C(=O)O)cc3)cnc2n1 (centres undefined) | 53.9% and 44.2%
43 | CCOC(=O)/C=C/c1ccc([N+](=O)[O-])o1 | 106%
44 | Cc1cc(C(C)(CC(C)C)c2ccc(O)c(C)c2)ccc1O | 97%
45 | Nc1nc(N)c2c(ccc3c2ccn3Cc2cccc([N+](=O)[O-])c2)n1 | -100% (active)
46 | O[C@H]1[C@H]2c3cc4c(cc3CN3CCC(=C[C@@H]1O)[C@H]23)OCO4 | 22%
47 | CCOc1ccc(-c2nc3ccc(-c4nc5ccc(N6CCN(C)CC6)cc5[nH]4)cc3[nH]2)cc1 | -93.7% (active)
48 | CNc1ccc(N)cc1 | 114%
49 | CC(=O)Nc1cccc2cc(O)ccc12 | 111% and 115% and 99.8%
50 | CC1(C)CC([P+](c2ccccc2)(c2ccccc2)c2ccccc2)=NN1 | 33.2%
51 | CN(C)c1ccc(N=Nc2cccc3ccccc23)cc1 | 80.1%
52 | CC1OC2CC(=O)OC2C2=C1C(=O)c1c(O)cccc1C2=O (centres undefined) | 21%
53 | N#CSCC(=O)c1ccc(Cl)cc1 | 66.7%
54 | Cc1ccc(C(=Nc2ccccc2)N=P(c2ccccc2)(c2ccccc2)c2ccccc2)cc1 | -66.3% (active)
55 | N#CSCc1ccc(Cl)c(CSC#N)c1 | 90.1%
56 | O=C1OCc2cccc3cccc1c23 | 112%
57 | O=C(O)C1C2CC3C(OC(=O)C31)C2Br (centres undefined) | 95.8% and 105%
58 | CCCCCCCCCCCCCCCCN(CC)CC | -46.1% (active)
59 | CCC1OC(OC)C=CC1=O (centres undefined) | 102%
